Only some compounds are listed: those with a hit (about 5% of all), similar ones and a draw of the others.
PREPL inhibitor: inhibitors of human prolyl oligopeptidase-like enzyme PREPL. Q4J6C6. recombinant PREPL, fluorescence polarization activity-based probe. inhibition, % at 5.96 µM. hit rate 0.68% among 320,000. AID 2751; in the data active = inhibition above about 43%;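 note: 0% = enzyme with DMSO and 100% = wells lacking enzyme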
CHT PAM: allosterically activates the human high affinity choline transporter. Q9GZV3. CHT-expressing cells, membrane potential dye, choline EC20; hits give high values; LV-AA mutant CHT in HEK293 cells. B-score at 10 µM. hit rate 0.49% among 310,000. AID 488977;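 active = initial fluorescence not abnormally high and integrated response B-score, plate-corrected, over 3 SD above library mean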
Target sequence (Q9GZV3 whole entry, looked up): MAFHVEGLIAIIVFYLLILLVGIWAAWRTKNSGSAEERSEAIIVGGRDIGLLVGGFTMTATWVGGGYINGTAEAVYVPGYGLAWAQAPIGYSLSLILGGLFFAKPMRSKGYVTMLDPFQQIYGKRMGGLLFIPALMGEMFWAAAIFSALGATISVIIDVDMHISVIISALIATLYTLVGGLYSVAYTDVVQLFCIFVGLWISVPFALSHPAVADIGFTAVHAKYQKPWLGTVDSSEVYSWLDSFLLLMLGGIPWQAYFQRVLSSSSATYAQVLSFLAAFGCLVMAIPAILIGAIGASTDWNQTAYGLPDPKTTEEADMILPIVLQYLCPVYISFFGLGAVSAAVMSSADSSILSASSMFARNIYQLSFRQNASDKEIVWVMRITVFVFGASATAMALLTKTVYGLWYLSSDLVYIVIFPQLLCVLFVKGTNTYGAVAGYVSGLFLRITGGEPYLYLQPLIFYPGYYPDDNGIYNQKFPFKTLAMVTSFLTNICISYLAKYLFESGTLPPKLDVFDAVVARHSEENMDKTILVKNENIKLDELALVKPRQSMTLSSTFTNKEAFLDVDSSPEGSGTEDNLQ
AI-2 QS modul: Vibrio harveyi AI-2 quorum sensing modulation | Vibrio harveyi JMH597 AI-2 luminescence/OD600 ratio, 9 h; hits give low values; strain lacks LuxN and CqsS sensors; 0 = neutral-control median | activity change, % at 7.5 µM | hit rate 0.4% among 300,000 | AID 2094; in the data active = activity change below about -75%, passing the limit was not always enough;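 note: luminescence divided by OD600 gain over 9 h not by final OD600 alone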
CHT block: human CHT choline transport inhibition; Q9GZV3; CHT-expressing cells, membrane potential dye, choline response; hits give low values; B-score at 10 µM; hit rate 0.86% among 310,000; AID 488975;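 active = B-score over 3 SD under the library average, and starting fluorescence ratio not unusually high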;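 note: choline stimulus applied at its EC90 after an EC20 pre-addition; B-score computed on integrated fluorescence ratio after choline addition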
ALR H2O2 inh: inhibitors of human sulfhydryl oxidase ALR | P55789 | purified ALR, DTT oxidation, H2O2 HRP-luminol luminescence | inhibition, % (concentration not given with the values) | hit rate 3.8% among 290,000 | AID 485317;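 active = mean replicate inhibition above about 79%, with every replicate also reaching it, limit read from the data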
Active calls of the source: *; i = inactive; . = not tested or not shown.

SMILES	PREPL inhibitor	CHT PAM	AI-2 QS modul	CHT block	ALR H2O2 inh
CC1(C)CCc2cc(-c3ccnc(=S)[nH]3)ccc2O1	19.8	i	12.2	i	99.8*
COc1ccc(CCNC(=O)Cn2c(=O)[nH]c3ccsc3c2=O)cc1OC	0.7	i	20.5	i	.
CCCn1nc(C(=O)N2CCN(S(=O)(=O)c3ccc(C)c(C)c3)CC2)c2ccccc2c1=O	7.4	.	.	.	0.3
O=Cc1ccc(OC(=O)/C=C/c2ccccc2)cc1	23.3	i	8.9	i	10.3
OCCCn1c(-c2ccccc2)csc1=Nc1ccccc1	12.2	i	5.5	i	39.7
COc1ccc(CCNC(=O)C(=O)NCc2ccccn2)cc1	-0.8	i	-79.0*	i	-6.5
Cc1nn(Cc2ccc(C(=O)NN)cc2)c(C)c1Cl	1.4	i	9.6	i	.
Nc1nc(SCC(=O)Nc2ccc([N+](=O)[O-])cc2)n[nH]1	12.9	i	-3.7	i	97.2*
COc1ccccc1CCC(=O)Nc1ccc(S(=O)(=O)Nc2cc(C)nc(C)n2)cc1	8.7	i	32.7	i	54.5
CC(NC(=O)CN(C)CC(=O)Nc1cccc(F)c1)c1ccccc1 (stereo not given)	11.8	.	.	.	8.1
CC(=O)CSc1ncnc2sc3c(c12)CCC3	-12.0	i	18.9	i	93.6*
Cc1ccc(S(=O)(=O)N2CCN(C(=O)c3ccccc3)CC2)c(C)c1NS(C)(=O)=O	-0.6	i	18.3	i	-20.8
COc1ccc(C2(c3ccc(OC)cc3)NC(=O)N(CC(=O)Nc3ccc(OC(F)F)cc3)C2=O)cc1	-5.7	i	2.9	i	-13.0
CCCn1c(SCC(=O)N2CCCCC2)nc2c1c(=O)n(C)c(=O)n2C	9.6	i	18.4	i	.
O=C1CCCCC1C(Nc1ccc(Cl)cc1)c1ccccc1 (stereo not given)	7.4	i	2.5	i	98.4*
COc1ccc(CSc2nnc(C)n2N)cc1Br	8.6	i	10.6	i	-17.4
Cn1c(SCC(=O)N/N=C/c2ccncc2)nc2ccccc21	-7.4	i	9.8	i	-11.8
Cc1c(CCCC(=O)O)sc(N)c1C(=O)c1cccc(C(F)(F)F)c1	15.9	i	1.3	i	96.3*
COc1ccc2c(N)c(C(=O)NN)[nH]c2c1	6.8	i	16.7	i	1.3
CC(C)c1ccc(O)c(NC(=O)c2ncn[nH]2)c1	20.1	i	37.1	i	19.3
O=C(NCCO)c1nc2ccccc2s1	-14.9	i	9.4	i	0.0
COc1ccc(-c2csc(Cc3nnc(N4CCOCC4)n3-c3ccccc3)n2)cc1	50.9*	i	6.6	i	-5.9
CCN(c1ccc(C(=O)CSc2nnc(C3CC3)n2C2CC2)cc1)S(C)(=O)=O	0.7	.	.	.	96.2*
CCCn1c(N)c(C(=O)CSc2nncs2)c(=O)[nH]c1=O	-5.4	.	.	.	-2.6
O=c1[nH]c2ccc(NC(=S)Nc3ccccc3)cc2[nH]1	3.9	i	36.8	i	90.3*
SMILES	PREPL inhibitor	CHT PAM	AI-2 QS modul	CHT block	ALR H2O2 inh
CCn1cc(C(=O)O)c(=O)c2cc(F)c(N3CCN(C)CC3)cc21	2.2	6.39*	-55.7	i	-12.0
COc1ccc(C(=O)CSc2nnc(-c3ccco3)c(-c3ccco3)n2)cc1	.	.	20.7	.	.
O=C1SC(c2ccccc2)=C/C1=C\N1CCCCC1	5.3	i	5.8	i	94.9*
CCc1ccc(-c2nc(CS(=O)CC(=O)NC3CCCCCC3)c(C)o2)cc1 (stereo not given)	18.0	i	32.6	i	99.0*
CC(Nc1ccc2c(c1)OCCO2)C(=O)Nc1ccc2c(c1)OCO2 (stereo not given)	0.1	i	25.1	i	95.8*
Cc1ccc(NC(=O)NC(=O)CN2CCC(C(N)=O)CC2)c(C)c1	8.0	.	.	.	-1.7
Cc1cc(C)c(C(=O)COC(=O)c2nn(C)c(=O)c3ccccc23)cc1C	4.6	.	.	.	0.6
COc1cc(/C=N/NC(=O)CCN2CCCCC2)ccc1O	-1.4	i	7.0	i	98.9*
CN(C)S(=O)(=O)c1cccc(NC(=O)C2CCN(S(=O)(=O)c3cccs3)CC2)c1	-0.2	.	.	.	3.5
Cc1cc(C)n(-c2ncnc3ccccc23)n1	7.2	i	14.6	i	-3.2
O=C(CSCCc1ccccn1)Nc1ccccn1	10.1	i	8.9	i	98.2*
Cc1ccc(N2C(=O)CSC2c2cccnc2)cc1F (stereo not given)	7.7	i	10.4	i	99.5*
O=C(O)c1ccc(N/N=C/C(Br)=C/c2ccccc2)cc1	12.8	i	-94.3*	i	98.3*
COc1ccccc1N1CCN(C(=O)CCNS(=O)(=O)c2cc(Br)cnc2N)CC1	11.4	i	0.7	i	98.5*
CCn1c(=O)n(CC(=O)Nc2cc(OC)ccc2OC)c(=O)c2ccccc21	17.5	i	14.7	i	98.7*
Cc1ccc(C(=O)OCC(=O)N(C)c2c(N)n(Cc3ccccc3)c(=O)[nH]c2=O)s1	7.4	i	3.8	i	-4.0
COc1ccc(OC)c(S(=O)(=O)NNC(=S)Nc2ccc3c(c2)OCO3)c1	3.6	i	-2.7	i	94.0*
CCOC(=O)c1[nH]cnc1C(=O)N1CCN(C(=O)OC(C)(C)C)CC1	-3.2	.	.	.	2.0
CCC(CO)n1c(=S)[nH]c2cc(OC)c(OC)cc2c1=O (stereo not given)	12.7	i	18.4	i	15.9
COc1ccc(OC)c(NC(=O)/C=C/c2ccccc2[N+](=O)[O-])c1	11.2	i	32.6	i	5.2
CCCCc1ccc(NC(=O)CSC2=C(C#N)C(c3ccco3)C3=C(CCCC3=O)N2)cc1 (stereo not given)	8.6	i	10.6	i	98.5*
COc1cccc(-c2nc(CS(=O)(=O)CC(=O)NCCCN3C(C)CCCC3C)c(C)o2)c1 (stereo not given)	9.1	i	3.0	i	10.7
Cc1cc(NS(=O)(=O)c2ccccc2)cc(Cl)c1O	7.8	i	5.7	i	98.7*
CC1N(C)c2cccc3cccc(c23)N1C	16.9	i	30.6	i	.
COc1ccc(C(=O)NC(=S)NNC(=O)c2cnccn2)cc1OC	-6.1	i	30.1	i	97.5*
O=C(COC(=O)c1ccccc1OCc1ccccc1Cl)NCC1CCCO1 (stereo not given)	3.6	.	.	.	-13.0
O=c1oc2c3c4c(cc2s1)CCCN4CCC3	16.6	i	6.8	i	99.1*
CNC(=O)C(=O)NCC1OCCCN1S(=O)(=O)c1ccc(F)cc1C (stereo not given)	-0.5	i	18.0	i	2.7
Cc1ccc(N/N=C/c2ccncc2)cc1	7.6	i	-0.6	i	99.2*
Cc1nc(NC(=O)c2ccccc2)sc1-c1csc(Nc2ccc(Cl)cc2Cl)n1	2.9	i	-15.4	i	86.9*

Source: PubChem BioAssay
